Test results from PubChem BioAssay AID1159580 (chemical genetic matrix, 2015).
“And” between values parts separate entries of the source, which are not always exact repeats. Equal entries are not always repeated. Among all 5,500 compounds or so, about 2,000 (36%) were called active. Roughly 18% stayed inconclusive and do not appear here. Cut-off read from the data, not from the text of the source: active = normalized growth mostly below about 0.91 (no sharp cut-off); inconclusive = no clear call, values can overlap the other calls; inactive = mostly above about 0.92. Some of the results follow.

Assay: chemical genetic growth profiling, strain panel (AID 1159580);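 note: tested at 20 µM; growth read once vehicle control cultures reached saturation at 30 °C; 1 = growth at the plate median or of vehicle wells; lower values mean less growth of the strain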
Settings: S. cerevisiae deletion strains, growth OD

Measured: normalized growth

Clc1cccc(Cl)c1NC1=NCCN1
inactive: locus YAL021C, strain ccr4, active compounds read low 0.973 | locus YAL026C, strain drs2, active compounds read low 1.01 | locus YAL030W, strain snc1, active compounds read low 0.993 | locus YAL040C, strain CLN3, active compounds read low 0.999 | locus YBL061C, strain skt5, active compounds read low 0.972 | locus YBR009C, strain hhf1, active compounds read low 1 | locus YBR021W, strain FUR4, active compounds read low 1.03 | locus YBR023C, strain chs3, active compounds read low 0.983 | locus YBR171W, strain sec66, active compounds read low 0.977 | locus YBR229C, strain ROT2, active compounds read low 0.999 | locus YBR231C, strain swc5, active compounds read low 0.998 | locus YBR279W, strain paf1, active compounds read low 1.01 | locus YCL011C, strain gbp2, active compounds read low 0.96 | locus YCL016C, strain dcc1, active compounds read low 0.962 | locus YCL029C, strain bik1, active compounds read low 1.02 | locus YCL061C, strain MRC1, active compounds read low 0.989 | locus YCL069W, strain vba3, active compounds read low 0.991 | locus YCR088W, strain abp1, active compounds read low 0.992 | locus YDL005C, strain med2, active compounds read low 0.996 | locus YDL035C, strain GPR1, active compounds read low 1.02 | locus YDL040C, strain nat1, active compounds read low 1.01 | locus YDL074C, strain BRE1, active compounds read low 1.03 | locus YDL101C, strain DUN1, active compounds read low 1.02 | locus YDL134C, strain PPH21, active compounds read low 1.01 | locus YDL185W, strain tfp1, active compounds read low 1.01 | locus YDL192W, strain arf1, active compounds read low 1.02 | locus YDR001C, strain nth1, active compounds read low 0.972 | locus YDR069C, strain doa4, active compounds read low 0.992 | locus YDR101C, strain arx1, active compounds read low 1.03 | locus YDR137W, strain rgp1, active compounds read low 0.959 | locus YDR150W, strain NUM1, active compounds read low 1.01 | locus YDR159W, strain sac3, active compounds read low 1.01 | locus YDR162C, strain NBP2, active compounds read low 1.01 | locus YDR195W, strain ref2 0.994 | locus YDR297W, strain sur2, active compounds read low 0.98 | locus YDR318W, strain mcm21, active compounds read low 1.02 | locus YDR334W, strain swr1, active compounds read low 0.954 | locus YDR335W, strain msn5, active compounds read low 0.973 | locus YDR388W, active compounds read low 1.01 | locus YDR392W, strain spt3, active compounds read low 0.904 | locus YDR502C, strain sam2, active compounds read low 1.03 | locus YEL003W, strain gim4, active compounds read low 0.984 | locus YEL037C, strain rad23, active compounds read low 0.999 | locus YEL061C, strain CIN8 (second series), active compounds read low 0.988 | locus YEL061C, strain CIN8, active compounds read low 1.01 | locus YER002W, strain NOP16, active compounds read low 0.99 | locus YER015W, strain faa2, active compounds read low 1 | locus YER016W, strain bim1, active compounds read low 0.996 | locus YER110C, active compounds read low 1.02 | locus YER111C, strain swi4, active compounds read low 0.993 | locus YER155C, strain BEM2 (second series), active compounds read low 1 | locus YER155C, strain BEM2, active compounds read low 1.01 | locus YER167W, strain BCK2, active compounds read low 1.01 | locus YFR010W, strain ubp6, active compounds read low 0.998 | locus YGL078C, strain dbp3, active compounds read low 1.03 | locus YGL086W, strain mad1, active compounds read low 1.06 | locus YGL167C, strain pmr1, active compounds read low 0.991 | locus YGL173C, strain kem1, active compounds read low 0.985 | locus YGL227W, strain vid30, active compounds read low 0.992 | locus YGL240W, strain doc1, active compounds read low 0.995 | locus YGL248W, strain PDE1, active compounds read low 1.03 | locus YGL253W, strain hxk2, active compounds read low 0.963 | locus YGR135W, strain pre9, active compounds read low 1.04 | locus YGR229C, strain SMI1, active compounds read low 0.992 | locus YGR252W, strain gcn5, active compounds read low 1.05 | locus YHR013C, strain ard1, active compounds read low 0.965 | locus YHR027C, strain rpn1, active compounds read low 0.98 | locus YHR030C, strain SLT2, active compounds read low 1.01 and 0.969 | locus YHR079C, strain IRE1 (second series), active compounds read low 1.02 | locus YHR079C, strain IRE1, active compounds read low 0.98 | locus YHR094C, strain hxt1, active compounds read low 1.02 | locus YHR129C, strain ARP1, active compounds read low 1.01 | locus YHR142W, strain chs7, active compounds read low 0.932 | locus YHR200W, strain rpn10, active compounds read low 1.02 | locus YIL066C, strain RNR3, active compounds read low 1.01 | locus YIL073C, strain SPO22, active compounds read low 1.07 | locus YIL125W, strain kgd1, active compounds read low 1.02 | locus YIR030C, strain dcg1, active compounds read low 1.01 | locus YJL092W, strain hpr5, active compounds read low 0.994 | locus YJL095W, strain BCK1 (second series), active compounds read low 0.983 | locus YJL095W, strain BCK1, active compounds read low 1.04 and 0.975 | locus YJL115W, strain asf1, active compounds read low 0.969 | locus YJL129C, strain trk1, active compounds read low 0.97 | locus YJL134W, strain LCB3, active compounds read low 1.01 | locus YJL154C, strain vps35, active compounds read low 0.972 | locus YJL164C, strain tpk1, active compounds read low 0.996 | locus YJL166W, strain qcr8, active compounds read low 0.953 | locus YJL168C, strain set2, active compounds read low 1.02 | locus YJL187C, strain SWE1 (second series), active compounds read low 1.03 | locus YJL187C, strain SWE1, active compounds read low 1 | locus YJR043C, strain POL32, active compounds read low 1.03 | locus YJR066W, strain TOR1, active compounds read low 0.996 | locus YJR075W, strain HOC1, active compounds read low 1.01 | locus YKL009W, strain mrt4, active compounds read low 1.02 | locus YKL068W, active compounds read low 1 | locus YKL085W, strain MDH1 (second series), active compounds read low 1.06 | locus YKL085W, strain MDH1, active compounds read low 1.06 | locus YKL160W, strain elf1, active compounds read low 0.951 | locus YKL190W, strain CNB1, active compounds read low 1.01 | locus YKR001C, strain vps1, active compounds read low 1.01 | locus YKR026C, strain gcn3, active compounds read low 0.986 | locus YKR091W, strain srl3, active compounds read low 0.982 | locus YLL001W, strain dnm1, active compounds read low 0.933 | locus YLL026W, active compounds read low 0.986 | locus YLL041C, strain sdh2, active compounds read low 1 | locus YLR027C, strain aat2, active compounds read low 1.01 | locus YLR039C, strain RIC1, active compounds read low 1.01 | locus YLR058C, strain SHM2, active compounds read low 1.02 | locus YLR102C, strain apc9, active compounds read low 1.01 | locus YLR113W, strain HOG1, active compounds read low 0.951 | locus YLR221C, strain rsa3, active compounds read low 0.944 | locus YLR258W, strain gsy2, active compounds read low 0.985 | locus YLR262C, strain YPT6 (second series), active compounds read low 0.974 | locus YLR262C, strain YPT6, active compounds read low 0.982 | locus YLR268W, strain sec22, active compounds read low 1.02 | locus YLR320W, strain mms22, active compounds read low 0.944 | locus YLR330W, strain CHS5, active compounds read low 1.01 | locus YLR342W, strain FKS1 (second series), active compounds read low 1.01 | locus YLR342W, strain FKS1, active compounds read low 0.995 | locus YLR357W, strain rsc2, active compounds read low 0.974 | locus YLR370C, strain arc18, active compounds read low 0.968 | locus YLR371W, strain rom2, active compounds read low 1.01 | locus YLR384C, strain iki3, active compounds read low 0.988 | locus YLR418C, strain cdc73, active compounds read low 1.05 | locus YML016C, strain PPZ1, active compounds read low 1 | locus YML032C, strain rad52, active compounds read low 1.02 | locus YML120C, strain ndi1, active compounds read low 0.941 | locus YML124C, strain tub3, active compounds read low 1.01 | locus YMR058W, strain fet3, active compounds read low 0.99 | locus YMR078C, strain ctf18, active compounds read low 1.01 | locus YMR125W, strain sto1, active compounds read low 0.958 | locus YMR129W, active compounds read low 0.999 | locus YMR205C, strain PFK2, active compounds read low 0.947 | locus YMR223W, strain ubp8, active compounds read low 1.04 | locus YMR231W, strain pep5, active compounds read low 0.999 | locus YMR263W, strain SAP30, active compounds read low 0.988 | locus YMR307W, strain GAS1, active compounds read low 1.09 | locus YNL067W, strain RPL9B, active compounds read low 1.05 | locus YNL071W, strain lat1, active compounds read low 0.993 | locus YNL175C, strain NOP13, active compounds read low 1.01 | locus YNL183C, strain NPR1, active compounds read low 0.926 | locus YNL197C, strain WHI3, active compounds read low 0.999 | locus YNL209W, strain ssb2, active compounds read low 0.991 | locus YNL224C, strain SQS1, active compounds read low 1 | locus YNL233W, strain BNI4, active compounds read low 1.02 | locus YNL248C, strain rpa49, active compounds read low 0.995 | locus YNL250W, strain rad50, active compounds read low 1.02 | locus YNL271C, strain bni1, active compounds read low 1.02 | locus YNL298W, strain CLA4, active compounds read low 1.02 | locus YNL307C, strain MCK1, active compounds read low 1.02 | locus YNL322C, strain KRE1 (second series), active compounds read low 0.982 | locus YNR049C, strain mso1, active compounds read low 0.981 | locus YNR052C, strain pop2, active compounds read low 1.02 | locus YOL006C, strain TOP1, active compounds read low 1.18 | locus YOL012C, strain htz1 0.754 | locus YOL147C, strain pex11, active compounds read low 1.02 | locus YOR001W, strain rrp6, active compounds read low 1.04 | locus YOR061W, strain CKA2, active compounds read low 1.01 | locus YOR069W, strain VPS5, active compounds read low 1.01 | locus YOR070C, strain gyp1, active compounds read low 0.996 | locus YOR080W, strain dia2, active compounds read low 0.979 | locus YOR083W, strain WHI5 (second series), active compounds read low 0.997 | locus YOR083W, strain WHI5, active compounds read low 0.957 | locus YOR106W, strain vam3, active compounds read low 0.944 | locus YOR136W, strain idh2, active compounds read low 1.03 | locus YOR144C, strain elg1, active compounds read low 1.01 | locus YOR184W, strain ser1, active compounds read low 1.03 | locus YOR231W, strain MKK1, active compounds read low 0.989 | locus YOR265W, strain rbl2, active compounds read low 1 | locus YOR270C, strain vph1, active compounds read low 0.939 | locus YOR290C, strain snf2, active compounds read low 0.939 | locus YOR316C, strain cot1, active compounds read low 1.02 | locus YPL051W, strain arl3, active compounds read low 0.991 | locus YPL055C, strain LGE1, active compounds read low 1.04 | locus YPL078C, strain atp4, active compounds read low 0.954 | locus YPL106C, strain sse1, active compounds read low 0.94 | locus YPL240C, strain hsp82, active compounds read low 1 | locus YPL256C, strain CLN2, active compounds read low 0.993 | locus YPR119W, strain clb2, active compounds read low 1.02 | locus YPR141C, strain kar3, active compounds read low 1.01 | locus YPR163C, strain tif3, active compounds read low 1.01 | locus YPR167C, strain met16, active compounds read low 1.01 | strain wtn01, active compounds read low 1.04
